# Inconclusive results are not listed. Activity calls are given as the source filed them. Unless noted, calls follow the shape of the dose curve; as a rule, active = well fitted activation curve with a large enough effect in the main read-out, with a control signal flat (not every such curve was filed as active); inconclusive = small, poorly fitted or top-dose-only effect, or effect the other way, or a change in a side signal; inactive = flat fitted curve, though single readings scatter.
# Legend:
# [1] = target: 3',5'-cyclic-AMP phosphodiesterase 4B (Homo sapiens) (UniProt Q07343); test: qHTS Assay for Inhibitors of PDE-IV (AID 607)
# How it was run: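 HEK293 ACTOne cells with CNG channel (1000/well), endogenous PDE4; membrane potential dye, compounds up to 22.9 uM final. Fluorescence Ex 535/Em 590; RO 20-1724 (100 uM final) as reference.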
# [2] = Cellular Toxicity (caspase-3) HepG2 (AID 654; active = well fitted curve in the direction sought with a large enough effect; an effect the other way counts as inactive or inconclusive;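 also: cells exposed to compound for 16 hours before reading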)
# How it was run: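 qHTS, HepG2, 1500 cells/well, complete medium; cpd 16 h 37 °C; Caspase-Glo 3/7, 20 min RT; lum. Norm: DMSO vs 100 uM tamoxifen; AC50 Hill fit.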
# [3] = Cellular Toxicity (caspase-3) Jurkat (AID 655; active = well fitted curve in the direction sought with a large enough effect; an effect the other way counts as inactive or inconclusive;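 also: cells exposed to compound for 16 h at 37 °C before reading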)
# How it was run: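 5000 Jurkat cells/well; compound 16 hr, 37 °C; Caspase-Glo 3/7 added, 20 min RT; luminescence read. Norm: DMSO = 0%, tamoxifen 100 uM = 100%. AC50, Hill model.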
# [4] = Cellular Toxicity (caspase-3) HUV-EC-C (AID 656; active = well fitted curve in the direction sought with a large enough effect; an effect the other way counts as inactive or inconclusive)
# How it was run: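 qHTS; HUV-EC-C, 1000 cells/well; 5 hr settle, 16 hr cmpd, 37°C; Caspase-Glo 3/7, 20 min RT; luminescence. Norm: DMSO = 0%, tamoxifen 100 uM = 100%. Hill-fit AC50.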
# [5] = Cellular Toxicity (caspase-3) SHSY5Y (AID 657; active = well fitted curve in the direction sought with a large enough effect; an effect the other way counts as inactive or inconclusive;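 also: cells exposed to compound for 16 hours at 37 °C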)
# How it was run: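 qHTS, SH-SY5Y, 1500 cells/well, 5 h pre-incubation 37 °C; compound 16 h 37 °C; Caspase-Glo 3/7 1 h RT; luminescence. Norm.: DMSO = 0, 10 uM staurosporine = 100%. Hill fit → AC50.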
# [6] = Cellular Toxicity (caspase-3) BJ (AID 658; active = well fitted curve in the direction sought with a large enough effect; an effect the other way counts as inactive or inconclusive;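 also: cells exposed to compound for 16 hours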)
# How it was run: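 Luminescent aminoluciferin-substrate cleavage reports caspase 3/7 activity in normal human BJ fibroblasts after 16 hr compound exposure at 37 °C. Normalized to DMSO (basal) and 10 uM staurosporine (100%); AC50 from Hill fit of concentration-response.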
# [7] = Cellular Toxicity (caspase-3) MRC-5 (AID 659; active = well fitted curve in the direction sought with a large enough effect; an effect the other way counts as inactive or inconclusive)
# How it was run: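 Luminescence from caspase-cleaved aminoluciferin substrate (Caspase-Glo 3/7, 1 hr RT) reports caspase 3/7 activity in MRC-5 lung fibroblasts after 16 hr compound exposure. Normalized to DMSO basal and 10 uM staurosporine as 100%; AC50 from Hill fits.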
# [8] = Cellular Toxicity (caspase-3) Mesangial (AID 660; active = well fitted curve in the direction sought with a large enough effect; an effect the other way counts as inactive or inconclusive;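 also: combined caspase 3 and 7 activity read by Caspase-Glo luminescence; cells exposed to compound for 16 h before the caspase read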)
# How it was run: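 Concentration-response qHTS: compound-induced rise in caspase 3/7 luminescence in human mesangial cells after 16 h, normalized to DMSO and 100 uM tamoxifen controls.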
# [9] = Cellular Toxicity (caspase-3) SK-N-SH (AID 661; active = well fitted curve in the direction sought with a large enough effect; an effect the other way counts as inactive or inconclusive;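 also: cells exposed to compound for 16 hours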)
# How it was run: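 Caspase 3/7 activation is measured as a luminescence increase from aminoluciferin released by substrate cleavage in SK-N-SH cells after 16 hr compound treatment; values are AC50 from concentration-response curves.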
# [10] = Cellular Toxicity (caspase-3) H-4-II-E (AID 663; active = well fitted curve in the direction sought with a large enough effect; an effect the other way counts as inactive or inconclusive;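 also: cells exposed to compound for 16 hr before readout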)
# How it was run: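 Luminescence from caspase-cleaved aminoluciferin substrate, read 20 min after reagent addition, reports caspase 3/7 activation in rat H-4-II-E cells after 16 hr compound exposure. Normalized to DMSO (basal) and 100 uM tamoxifen (100%); AC50 from Hill fits.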
# 3',5'-cyclic-AMP phosphodiesterase 4B (Homo sapiens), sequence (Q07343 whole entry, looked up): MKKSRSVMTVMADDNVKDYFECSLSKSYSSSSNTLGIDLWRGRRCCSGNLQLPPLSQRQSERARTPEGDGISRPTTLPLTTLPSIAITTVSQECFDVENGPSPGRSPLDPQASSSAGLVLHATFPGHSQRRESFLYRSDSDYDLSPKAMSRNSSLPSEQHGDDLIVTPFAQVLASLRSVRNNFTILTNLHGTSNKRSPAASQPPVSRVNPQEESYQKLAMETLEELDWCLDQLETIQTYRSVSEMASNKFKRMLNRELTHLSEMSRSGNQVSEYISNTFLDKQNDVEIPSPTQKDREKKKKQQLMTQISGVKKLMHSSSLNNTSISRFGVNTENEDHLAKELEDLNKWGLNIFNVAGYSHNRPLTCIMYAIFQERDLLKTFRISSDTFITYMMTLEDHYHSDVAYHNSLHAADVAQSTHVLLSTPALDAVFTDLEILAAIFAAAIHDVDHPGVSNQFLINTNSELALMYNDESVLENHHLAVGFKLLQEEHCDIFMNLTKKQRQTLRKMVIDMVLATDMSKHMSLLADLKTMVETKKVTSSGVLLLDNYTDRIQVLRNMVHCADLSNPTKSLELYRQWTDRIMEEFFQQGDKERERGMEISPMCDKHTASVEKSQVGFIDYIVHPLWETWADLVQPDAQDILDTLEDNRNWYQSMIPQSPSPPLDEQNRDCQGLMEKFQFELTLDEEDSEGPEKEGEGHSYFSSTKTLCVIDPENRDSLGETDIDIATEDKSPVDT
structure (smiles),measurement,setting,value
CC(C)[C@H](CO)Nc1nc(Nc2cccc(Cl)c2)c2ncn(C(C)C)c2n1,outcome,[1],inactive
CC(Oc1ccc(O)cc1)(P(=O)(O)O)P(=O)(O)O,outcome,[1],inactive
O=c1c(O)c(-c2ccc(O)c(O)c2)oc2cc(O)ccc12,outcome,[1],inactive
Cc1cc(O)c2c(c1)C(=O)c1cccc(O)c1C2=O,outcome,[2],inactive
same,outcome,[3],inactive
same,outcome,[4],inactive
same,outcome,[5],inactive
same,outcome,[6],inactive
same,outcome,[7],inactive
same,outcome,[8],inactive
same,outcome,[9],inactive
same,outcome,[10],inactive
O=C(O)C=Cc1ccc(Cn2ccnc2)cc1,outcome,[1],inactive
CN(N=O)C(=O)N[C@H]1C(O)OC(CO)[C@@H](O)[C@H]1O (stereo partly specified),outcome,[1],inactive
CCN1CCN(C(=O)N[C@H](C(=O)N[C@@H]2C(=O)N3C(C(=O)O)=C(CSc4nnnn4C)CS[C@@H]23)c2ccc(O)cc2)C(=O)C1=O,outcome,[1],inactive
CN(C)CC[C@H](c1ccc(Cl)cc1)c1ccccn1,outcome,[1],inactive
Nc1nc2c(c(=O)[nH]1)N(C=O)[C@H](CNc1ccc(C(=O)N[C@@H](CCC(=O)O)C(=O)O)cc1)CN2,outcome,[1],inactive
COc1cc2c(cc1O)CCC1C2CC[C@@]2(C)C1CC[C@@H]2O (stereo partly specified),outcome,[1],inactive
COc1ccc2c(c1OC)C(=O)OC2[C@H]1c2c(cc3c(c2OC)OCO3)CCN1C (stereo partly specified),outcome,[1],inactive
CN1[C@H]2CC(OC(=O)[C@@H](CO)c3ccccc3)C[C@H]1[C@H]1O[C@H]12 (stereo partly specified),outcome,[1],inactive
c1coc(CNc2ncnc3nc[nH]c23)c1,outcome,[1],inactive
